Drawing on PubChem BioAssay AID441 (NMMLSC, 2006), this text covers inhibition for 94 compounds.

Screen size: about 24,000 compounds; about 70 (0.3%) were called active. The list comes from a sample in which actives are over-represented; it also holds similar structures and randomly drawn compounds. Values without a mark were called inactive. Rule as the data show it: active = inhibition above about 30%; inconclusive = no clear call, values can overlap the other calls; inactive = below that.

The assay deals with N-formyl peptide receptor 2 (Homo sapiens) (UniProt P25090). Briefly: human FPRL1 ligands by binding competition, primary screen, cell-based, FPR counter-screen, flow cytometry (AID 441).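 Also: 0% = buffer alone and 100% = receptor blocker peptide.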 Particulars: FPRL1-expressing cells, fluorescent ligand binding inhibition, stronger effect = higher value, concentration not given here. A general note: Counterscreens check selectivity or assay interference.
N-formyl peptide receptor 2 (Homo sapiens), sequence (P25090 whole entry, looked up): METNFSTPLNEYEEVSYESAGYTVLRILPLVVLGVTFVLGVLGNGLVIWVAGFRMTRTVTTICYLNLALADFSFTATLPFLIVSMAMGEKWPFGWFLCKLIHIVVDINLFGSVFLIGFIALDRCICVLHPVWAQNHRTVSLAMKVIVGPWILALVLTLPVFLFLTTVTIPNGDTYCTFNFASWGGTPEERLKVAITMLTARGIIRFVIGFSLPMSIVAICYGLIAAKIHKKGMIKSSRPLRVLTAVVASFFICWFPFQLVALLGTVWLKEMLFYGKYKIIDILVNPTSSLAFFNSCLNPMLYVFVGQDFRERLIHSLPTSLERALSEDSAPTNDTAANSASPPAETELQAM
With `Cc1c(NC(=O)C(C)OC(=O)c2cc3c4ccccc4n(C)c3s2)c(=O)n(-c2ccccc2)n1C` (centres undefined), the inhibition was 0.1%.
Turning to `CCOC(=O)C1CCCN(Cc2nc(N)nc(Nc3ccc(C)cc3)n2)C1` (centres undefined), the inhibition was -0.4%.
Consider `COc1cccc(CN2C(=O)CCC2(C)C(=O)NC2CCCCCC2)c1` (centres undefined), for which the inhibition was 7.7%.
For `CCOc1ccc(NC(=O)CCS(=O)(=O)c2cccc3nsnc23)cc1` the value was -3.1%.
As for `Cc1cccc(C2c3c(n(C)c(=O)n(C)c3=O)N=C3c4ccccc4C(=O)C32)c1` (centres undefined), the inhibition was -4.5%.
In the case of `COc1ccc(NC(=O)CCNC(=O)Cn2ccc3ccccc3c2=O)c(OC)c1`, the inhibition is -0.5%.
With `COc1ccc(NS(=O)(=O)c2ccc(NC(C)=O)cc2)cc1OC`, the inhibition is 6%.
As to `Cc1cc(C)c2c(n1)nn1c(N3CCOCC3)cc(C)nc21`, the inhibition was -1.1%.
Consider `Cc1cccc(NC(=O)CSc2nnc(NC(=O)CN3CCOCC3)s2)c1`, for which the inhibition was 8.7%.
On to `Cc1nnc(SCCCn2c(N3CCCCC3)nc3c2c(=O)[nH]c(=O)n3C)s1`, for which the inhibition is 0.8%.
Turning to `COc1ccc(OC)c(NC(=O)CC(Cc2ccccc2OC)C(=O)O)c1` (centres undefined), the inhibition was 9.6%.
In the case of `CCOc1ccc(C(CC(=O)O)NC(=O)COc2ccccc2)cc1` (centres undefined), the inhibition is 0.6%.
Turning to `CC(C)COC(=O)C1C2C=CC3(CN(C(C)c4ccc(Br)cc4)C(=O)C13)O2` (centres undefined), the inhibition is 17.2%.
For `O=C1NC2(CCCCC2)N=C1c1ccccc1` the value was -5.4%; for `CCOC(=O)c1ccn(-c2nc(-c3ccco3)cc(C(F)(F)F)n2)n1`, 2.5%.
On to `COc1ccc(-c2ccc(Nc3ccc(S(=O)(=O)N4CCCC4)cc3)nn2)cc1OC`, for which the inhibition is 2.7%.
On to `CCOc1ccc(OCC)c(NC(=O)C2CCN(S(=O)(=O)c3c(C)noc3C)CC2)c1`, for which the inhibition is 30.8% (active).
Take `CC1=Nn2c(nnc2-c2ccccc2)SC1`: the inhibition is 4.7%.
Take `c1ccc(CCn2nnnc2CN2CCN(C3CCCC3)CC2)cc1`: the inhibition was -2.3%.
Regarding `CCOc1ccc(OCC)c(NC(=O)CN(C)S(=O)(=O)c2cccc3nsnc23)c1`, the inhibition was -4.8%.
As to `CCOC(=O)C1CCN(C(=O)Cc2c(C(=O)O)[nH]c3ccccc23)CC1`, the inhibition was 0.3%.
With `O=C(Nc1cccnc1)c1ccc2c(c1)OCO2`, the inhibition was -0.1%.
In the case of `O=C1C(=O)N(CCN2CCOCC2)C(c2ccccn2)/C1=C(/O)c1ccc(Cl)cc1` (centres undefined), the inhibition was -6.2%.
For `Cc1cc(N2C(=O)C(=O)/C(=C(/O)c3ccc(Cl)cc3)C2c2cccc(Br)c2)no1` (centres undefined) the value was -2.5%; for `CCCSc1nc2c(c(=O)[nH]c(=O)n2C)n1CCc1ccccc1`, 0.6%; for `Cc1cc(C)cc(N(CC(=O)NCC2CCCO2)S(=O)(=O)c2c(C)noc2C)c1` (centres undefined), 3.6%.
On to `CCOc1ccccc1NC(=O)C1CCN(S(=O)(=O)c2c(C)nn(C)c2C)CC1`, for which the inhibition is -6.7%.
To `CCOC(=O)c1ccc(-n2c(C)nc3c(cnn3-c3ccccc3C)c2=O)cc1` belongs -6%; to `CC(=O)c1c(C)c[nH]c1C`, 6%.
In the case of `CC(C)Nc1nc(N(c2ccccc2)c2ccccc2)nc(-n2ccnc2)n1`, the inhibition is -7.8%.
For `CCn1ncc(Br)c1C(=O)Nc1cc(C)ccc1F`, the inhibition is -0.1%.
`CN(C)/C=C1\C=C(c2ccccc2)OC1=O`: the inhibition was -0.8%.
Take `COc1ccc(NC(=O)C2CCCN(S(=O)(=O)c3cccc4cccnc34)C2)cc1` (centres undefined): the inhibition is -6%.
As to `CCOC(=O)C1C(=O)C=C(c2ccc(OC)cc2)CC1c1ccco1` (centres undefined), the inhibition is -6.4%.
With `Cc1cccc(Nc2ccccc2C(=O)NCc2ccco2)c1C`, the inhibition was 34.3% (active).
Turning to `O=C(CN1C(=O)CCS(=O)(=O)c2ccccc21)NCc1ccc(F)cc1`, the inhibition was 1.5%.
Take `COc1cc2c(cc1OC)C(c1ccc(C)o1)CC(=O)N2` (centres undefined): the inhibition is -0.6%.
Consider `COc1ccc(NC(C)=O)cc1NC(=O)CN1CCN(c2ccccn2)CC1`, for which the inhibition was -0.9%.
For `C/C(=C(\C#N)C(=O)NCCCN1CCOCC1)N(C)C` the value was -7.6%; for `CC(=O)N(CC1CCCO1)C1(C(=O)NC2CCCC2)CCCCC1` (centres undefined), 4%.
As to `Cc1ccc(S(=O)(=O)N2C3C=CC(C3)C2C(=O)O)cc1` (centres undefined), the inhibition was 0.9%.
For `Cc1cc(C)c(C#N)c(SCc2[nH]nc3c2C(c2ccccc2)C(C#N)=C(N)O3)n1` (centres undefined) the value was -9.6%.
As to `Cc1cc(N2C(=O)C(=O)/C(=C(/O)c3ccccc3)C2c2cccc(Br)c2)no1` (centres undefined), the inhibition is -8.1%.
Consider `CCOC(=O)Nc1ccccc1N1C(=O)c2ccccc2C1=O`, for which the inhibition was -0.1%.
For `Cc1cc(=O)n2nc(N3CCCC(C(=O)NCCC4=CCCCC4)C3)sc2n1` (centres undefined) the value was 3%; for `COc1cc(C2C(C(=O)c3ccc(C)o3)=C(O)C(=O)N2Cc2cccnc2)ccc1O` (centres undefined), 28.1%.
To `O=C(CC1Oc2ccccc2NC1=O)NCCCN1CCN(Cc2ccccc2)CC1` (centres undefined) belongs -1.8%.
For `CC1Cc2cc(/C(O)=C3\C(=O)C(=O)N(CCN4CCOCC4)C3c3ccccc3F)ccc2O1` (centres undefined), the inhibition was 30.8% (active).
Consider `CC1(C)Oc2ccc3ccc(=O)oc3c2/C(=C/NCCO)C1=O`, for which the inhibition was -5.7%.
For `Cc1ccc2cc3cc(C(=O)N4CCCCCC4)oc3nc2c1` the value was 3.2%; for `Cc1cc(C)c2c(n1)nn1c(N3CCN(c4cccc(Cl)c4)CC3)cc(C)nc21`, 1.1%.
`COc1ccc(C(=O)Nc2nncs2)c(OC)c1`: the inhibition was 0%.
Regarding `C/C(=N\O)C1(C)N(O)C(C)(C)C(c2ccc(Br)cc2)=[N+]1[O-]` (centres undefined), the inhibition is 1.1%.
As for `Cn1c(C(=O)N2CCC(C(N)=O)CC2)cc2c(=O)n(C)c3ccccc3c21`, the inhibition is -1.2%.
Consider `COc1ccc(CCNC(=O)CSc2nnc(CNC(=O)c3cccs3)o2)cc1OC`, for which the inhibition is 1.2%.
To `Cc1ccc(-c2nc(CS(=O)CC(=O)NC3CCCC3)c(C)o2)cc1` (centres undefined) belongs 1.4%; to `Cc1ccc(-n2nc3cc(Cl)c(NC(=O)c4ccco4)cc3n2)cc1`, -4.7%; to `CN(Cc1ccccc1)C(=O)CCNC(=O)Cn1cnc2ccccc2c1=O`, -4.8%.
`CCn1c(SCC(=O)Nc2ccccc2F)nc2c(c1=O)SC(C)C2` (centres undefined): the inhibition is 4.3%.
As for `CCOc1nc(OCC)nc(-n2cc(-c3ccccc3)nn2)n1`, the inhibition was 3%.
To `Clc1ccc(Cn2ncc3c(NCc4cccnc4)ncnc32)cc1` belongs -5.1%; to `CC(NC(=O)COc1ccccc1)C(=O)NC1=NCCS1` (centres undefined), 5.2%.
In the case of `O=C(c1ccccc1)c1cccn1CC(=O)N1CCN(c2ccc(F)cc2)CC1`, the inhibition is 14.7%.
Regarding `Cc1ncn(C23CC4CC(CC(O)(C4)C2)C3)n1`, the inhibition was 8.2%.
Take `CCOC(=O)c1[nH]c2c(c1C)C(=O)CC(c1ccc(N(C)C)cc1)C2` (centres undefined): the inhibition is -0.6%.
Regarding `Cc1noc(C)c1S(=O)(=O)NCCc1ccc(S(N)(=O)=O)cc1`, the inhibition is 3%.
For the compound `O=C(Nc1cccc(OCC(=O)N2CCOCC2)c1)C1CCCCC1`, the inhibition was -0.9%.
`CC(C)C[C@H](NC(=O)Nc1cccc(C(F)(F)F)c1)C(=O)O`: the inhibition was 2.8%.
Regarding `Cc1ccc(NC(=O)CN(C)S(=O)(=O)c2cnc[nH]2)cc1C`, the inhibition is -2.5%.
For `CCN1CCN(Cc2c(O)ccc3c(=O)c(-c4ccc(OC)c(OC)c4)c(C(F)(F)F)oc23)CC1` the value was -3.1%; for `COc1ccc(/C(O)=C2/C(=O)C(=O)N(CC3CCCO3)C2c2ccc(OC)c(OC)c2)cc1` (centres undefined), -7.5%; for `Cc1nc2ccc(S(=O)(=O)NCC(=O)O)cc2s1`, 6.9%.
For the compound `Cn1c(CNC(=O)C(C)(C)C)nc2ccccc21`, the inhibition was -0.3%.
On to `Nc1scc(-c2ccncc2)c1Cl`, for which the inhibition is -8.7%.
To `CCCN(CCC)CCNC(=O)c1cc2c(C)nc3ccccc3c2o1` belongs 4.8%; to `CC1CCC(NS(=O)(=O)c2ccc3c(c2)n(C)c(=O)c(=O)n3C)CC1` (centres undefined), -4.7%.
Consider `O=C(C1=C(O)C(=O)N(Cc2ccccc2)C1c1cccnc1)c1ccco1` (centres undefined), for which the inhibition was 1.3%.
Regarding `CC1C=CCC2C(=O)N(c3cccc(C(=O)N4CCCCCC4)c3)C(=O)C12` (centres undefined), the inhibition is -6.5%.
Take `CCCCN(CC)C(=O)CN(C)S(=O)(=O)c1cccc2nsnc12`: the inhibition is 1%.
To `Cc1c(C(=O)Nc2ccccc2Cl)oc2ccc(S(=O)(=O)N3CCC4(CC3)OCCO4)cc12` belongs -12.5%; to `CCOC(=O)N1CCN(C(=O)c2ccc3nc4cc(Cl)ccc4c(=O)n3c2)CC1`, -10%; to `CCOC(=O)N1CCN(C(=O)c2cnc3n(c2=O)CCS3)CC1`, -0.5%.
Take `CCCNC(=O)C1CC(=O)N(c2ccc(OCC(=O)Nc3cccc(C)c3C)cc2)C1` (centres undefined): the inhibition is -4.6%.
To `COC(=O)C1=C(C)OC(N)=C(C#N)C1c1cc(OC)ccc1OC` (centres undefined) belongs 5.9%; to `CC1CN(C(=O)c2ccc3c(c2)OCO3)OC(c2ccccc2)O1` (centres undefined), 5.6%; to `CCOC(=O)c1cccc(NC(=O)CN(c2ccc(C)cc2)S(=O)(=O)c2c(C)noc2C)c1`, -3%.
Turning to `CCOc1cccc(-c2nnc3sc(COc4ccc(OC)cc4)nn23)c1`, the inhibition was -1%.
To `c1ccc(Cc2nn3c(Cn4cnc5ccccc54)nnc3s2)cc1` belongs 4.2%; to `COc1ccc(/C(O)=C2\C(=O)C(=O)N(Cc3ccco3)C2c2ccc(OC)cc2OC)cc1` (centres undefined), 26.8%.
Consider `CCOc1cccc(/C(O)=C2/C(=O)C(=O)N(CCOC)C2c2ccncc2)c1` (centres undefined), for which the inhibition was -3.8%.
Consider `Clc1ccc(Cc2nn3c(-c4ccncc4)nnc3s2)cc1`, for which the inhibition was 54.5% (active).
Regarding `CC(=O)Nc1ccc(-c2cn3cccnc3n2)cc1`, the inhibition was 2.3%.
As for `Cc1nc2ccccc2c2oc(C(=O)NCC3CCCO3)cc12` (centres undefined), the inhibition was 3.5%.
For `N#CCCN1CCN(S(=O)(=O)c2ccc(S(=O)(=O)N3CCCC3)cc2)CC1` the value was 1.9%.

The inhibition is the change of the read-out against control, counted positive when it falls.
